High-throughput results from PubChem.
Rows were chosen to be rich in hits. Some 2.4% of all compounds tested hit in one or more screens of this group.
D2 ag-1: agonists of human D2 dopamine receptor (beta-arrestin). P14416. DiscoveRx PathHunter D2 beta-arrestin, luminescence, 90 min; 100% = 57 uM dopamine signal. activation, % (test concentration not listed). hit rate 0.084% among 360,000; in the data active = activation above about 40%; inconclusive = between about 15% and that limit
Target sequence (P14416 whole entry, looked up): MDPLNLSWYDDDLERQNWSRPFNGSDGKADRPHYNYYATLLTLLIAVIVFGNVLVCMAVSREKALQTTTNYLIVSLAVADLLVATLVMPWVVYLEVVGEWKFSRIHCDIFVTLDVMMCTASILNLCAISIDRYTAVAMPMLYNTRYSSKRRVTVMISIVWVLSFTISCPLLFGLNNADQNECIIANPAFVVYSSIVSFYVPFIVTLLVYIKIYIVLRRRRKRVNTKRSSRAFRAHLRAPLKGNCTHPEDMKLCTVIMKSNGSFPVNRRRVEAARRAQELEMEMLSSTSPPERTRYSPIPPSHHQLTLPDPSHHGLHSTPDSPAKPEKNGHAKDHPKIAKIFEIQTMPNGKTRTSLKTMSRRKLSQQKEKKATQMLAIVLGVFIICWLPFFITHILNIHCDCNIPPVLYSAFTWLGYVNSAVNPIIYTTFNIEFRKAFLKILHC
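DiscoveRx PathHunter D2 beta-arrestin cells (2,100/well) attached overnight, then compound-stimulated 90 min at 37 C in HBSS/10 mM HEPES/0.1% Tween-20 buffer; beta-galactosidase complementation read by luminescence after 1 h at ambient temperature. Dopamine 57 uM final (EC100) as control.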
D2 PAM-1: potentiates the human D2 dopamine receptor allosterically. DiscoveRx D2 beta-arrestin cells, luminescence, 90 min; 100% = 57 uM dopamine signal. potentiation, % (no concentration beside the values). hit rate 0.23% among 360,000. P14416; in the data active = potentiation above about 50%; inconclusive = mostly about 30% to 49%
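D2 cells co-treated with compound plus 50 nM dopamine (EC20) for 90 min at 37 deg C to detect potentiation. Beta-arrestin recruitment was read as enzyme-fragment luminescence after 1 h at ambient temperature. Full response was set by 57 uM dopamine.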
D2 ag-2: D2 dopamine receptor (human) agonism. hit rate 0.53% among 340,000. P14416. HEK293 T-REx D2 cells, calcium flux agonist mode. AID 485358. activation, % at 2 µM;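 active = activation over 3 SD above normal in the single-dose calcium agonist read, cut at about 30% in these data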
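Agonism is scored from calcium flux in a force-coupled, inducible HEK293 cell line expressing D2, read kinetically for 180 s after compound addition against dopamine controls.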
D2 PAM-2: positively modulates the human D2 dopamine receptor allosterically; potentiation, % at 10 µM; AID 485347; hit rate 0.34% among 340,000; HEK293 T-REx D2, calcium flux, EC20 dopamine potentiation;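 active = potentiation over 3 SD above the plate norm, cut at about 30% in these data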
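Tetracycline-induced Hek293 Trex D2 cells, force-coupled to calcium, loaded with no-wash calcium dye. Compound added with 180 s kinetic read for agonism, then EC20 dopamine and a further 180 s read for potentiation.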
D2 antagonist: D2 dopamine receptor (human) antagonism. P14416. HEK293 TREx D2 cells, calcium flux, dopamine EC80. inhibition, % at 10 µM. hit rate 2% among 340,000. AID 485344; in the data active = inhibition above about 30%; inactive = below that, where a call was filed
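Tetracycline-induced HEK293 TREx cells expressing D2 receptor forced-coupled to calcium signalling, loaded with no-wash calcium dye. Compounds added and calcium flux read 180 s, then dopamine added at EC80 and read a further 180 s.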
Numbers stand for hits; . = inactive; ? = inconclusive; / = no result given.

SMILES | D2 ag-1 | D2 PAM-1 | D2 ag-2 | D2 PAM-2 | D2 antagonist
C#CCNC(=O)/C=C/c1ccc(C)cc1 | . | . | . | . | 40
CCc1cccc(CC)c1-n1c(-c2cccnc2)n[nH]c1=S | . | . | . | . | 66
O=C1CCc2cc(NS(=O)(=O)c3ccccc3)cc3c2N1CCC3 | . | . | . | . | .
COc1ccc(/C(C)=N/NC(=O)c2nnn(-c3nonc3N)c2-c2ccccc2)cc1 | . | . | 31 | . | .
COC(=O)c1cc(CN2CCN(c3ccccc3C)CC2)ccc1O | . | . | . | . | 58
C/C(=N\NC(=O)c1ccncc1)c1ccc(N2CCOCC2)cc1 | . | . | . | . | .
CNS(=O)(=O)c1ccc(CNC[C@H]2O[C@@H](n3cc(C)c(=O)[nH]c3=O)C[C@@H]2O)cc1 | . | . | / | / | /
O=C(CC1SC(N2CCOCC2)=NC1=O)Nc1ccc(Cl)cc1 (centres undefined) | . | . | . | . | 58
COc1cc(C(=O)NC(=S)Nc2ccccc2N2CCCC2)cc(OC)c1OC | . | . | . | . | 43
CCNc1ncnc2c1nnn2C | / | / | . | . | /
Cc1ccc(CN2CCN(C(=O)c3ccncc3)CC2)cc1 | . | . | . | . | .
CCN1CCN(C(=O)C2c3cc(OC)c(OC)cc3C(=O)N(C)C2c2ccc(SC)cc2)CC1 (centres undefined) | . | . | . | 46 | .
NC(N)=Nc1cc2ccccc2c2ccccc12 | / | / | 67.8 | . | 37.5
CN(C)c1ccc(S(=O)(=O)NCC(=O)NCCC2=CCCCC2)cc1[N+](=O)[O-] | . | . | . | . | 31
COc1cc(/C=C2\SC(=S)N(CCCCC(=O)O)C2=O)ccc1OS(=O)(=O)c1ccc(C)cc1 | . | ? | . | . | 32
CC1CCN(CCc2nc3cc(NS(=O)(=O)c4ccccc4)ccc3n2C)CC1 | . | . | . | . | 30
Cn1c(N)c(C(=O)NCc2ccccc2Cl)sc1=S | . | . | . | . | 53
COC(=O)c1ccccc1NC(=O)Nc1ccc2c(c1)OCO2 | . | . | . | . | .
Cc1ccc([N+](=O)[O-])c(OCCN2CCc3ccccc3C2)c1 | . | . | . | . | 88
COc1ccc(C(C)=O)cc1COC(=O)c1cc(C)oc1C | . | . | . | . | .
CCOC(=O)N1CCN(C(=O)Nc2ccccc2)CC1 | . | . | . | . | 31
Cc1ccc(/C=C2\CCC3=C2OC(N)=C(C#N)C3c2ccc(C)cc2)cc1 (centres undefined) | . | . | 72 | . | .
CC1CCCN(CCCNS(=O)(=O)c2cc(Br)cc3c2N(C(=O)C2CC2)CC3)C1 (centres undefined) | . | . | / | / | /
CCCCNC(=O)c1[nH]c2ccccc2c1Sc1ccc(C)cc1 | / | / | . | / | /
O=C(COC(=O)C1CCN(c2ccc(C(F)(F)F)cn2)CC1)Nc1ncc(Cl)cc1Cl | . | . | . | . | 35
SMILES | D2 ag-1 | D2 PAM-1 | D2 ag-2 | D2 PAM-2 | D2 antagonist
COc1ccc(CNC(=O)C(=O)Nc2cccc(C)c2C)cc1 | / | / | . | . | /
O=[N+]([O-])c1ccc(Nc2nc(Cl)nc(NCCO)n2)cc1 | . | . | . | . | .
COc1cc2[nH]c(=S)nc(NCc3ccccc3)c2cc1OC | . | . | . | . | .
C[C@@]12C(=O)Nc3cc(Cl)ccc3C(=O)N1[C@H]1c3cc(Br)ccc3OC[C@@H]1[C@@H]2c1ccccc1 | . | . | . | . | .
N/C(COc1ncn(-c2ccccc2)n1)=N\S(=O)(=O)c1ccc(Cl)cc1Cl | . | . | . | 32 | .
COc1ncnc2c1NC(=O)CS2 | . | . | . | . | .
Nc1nc(CN2CCN(Cc3ccccc3)CC2)nc(Nc2ccccc2)n1 | . | . | . | . | .
O=C(Nc1ccc2c(c1)OCO2)c1cnn2cccnc12 | . | . | . | . | 69
Cc1ccccc1NC(=S)N1CCCC1 | . | . | . | . | .
CCC(C)NC(=O)COC(=O)c1cc([N+](=O)[O-])ccc1Sc1nc(C)cs1 (centres undefined) | . | 51 | . | . | .
Cc1ccsc1/C=N/NC(=O)c1ccc2ccccc2c1 | . | . | . | . | 41.4
COc1ccccc1Nc1nn2c(=O)c3ccc(C(=O)NCc4ccc(F)cc4)cc3nc2s1 | / | / | . | . | /
CC1CN(CC(=O)c2c(N)n(Cc3ccccc3)c(=O)n(C)c2=O)CC(C)O1 (centres undefined) | . | . | . | . | 35.8
N/C(Cc1ccc([N+](=O)[O-])cc1)=N\OC(=O)c1ccc([N+](=O)[O-])cc1 | 42 | 61 | . | . | .
CCOC(=O)Cn1cnc2scc(-c3ccc(C)c(C)c3)c2c1=O | . | . | . | . | .
CCN(CC)C(=O)COc1coc(CN2CCN(c3ccc(F)cc3)CC2)cc1=O | . | . | . | . | .
COc1cc(OC)c2cc(C(=O)N/N=C/c3cccc(OC)c3O)[nH]c2c1 | . | . | . | . | .
CC1(C)CC(=O)C(N=Nc2ccc3ncsc3c2)=C(O)C1 | . | . | . | . | .
CC(=O)N1c2ccc(S(=O)(=O)N3CCC(C(=O)Nc4cccc(Cl)c4)CC3)cc2CC1C (centres undefined) | . | . | . | . | 41.2
CCOC(=O)c1ccc(NC(=O)N2CCN(C3CCCCC3)CC2)cc1 | . | . | . | . | 34
COc1ccc(C2=NS(=O)(=O)N(C)C(C(=O)N3CCC(C(N)=O)CC3)=C2)cc1 | . | . | . | . | 35
CC1(C)CC(=O)C2=C(C1)OC(N)=C(C#N)C2c1cn(-c2ccccc2)nc1-c1ccc(F)cc1 (centres undefined) | . | . | . | . | .
COc1ccc(/C=N/N(C(C)=O)c2nc(-c3ccc(C)cc3)cs2)cc1 | . | . | . | 30 | .
O=C(COc1ccccc1)N1CCN(c2ccccc2)CC1 | . | . | . | . | 30
COc1ccccc1OCCCCN1CCN(c2ccccc2OC)CC1 | . | . | . | . | .
SMILES | D2 ag-1 | D2 PAM-1 | D2 ag-2 | D2 PAM-2 | D2 antagonist
COC(C(=O)Nc1ccnn1C1CCN(Cc2ccc(C)o2)CC1)c1ccccc1 (centres undefined) | . | . | . | . | .
Cc1ccc(C)c(N(CC(=O)NC2CCCC2)C(=O)CCC(=O)Nc2cc(C)on2)c1 | . | . | . | . | 36
On1c(-c2ccccc2Cl)nc2ccccc21 | . | . | . | . | .
COc1ccc(C(=O)N(Cc2ccccc2)c2cccc(C)c2)cc1 | . | . | . | . | .
COc1ccc(Cn2c3nc4ccccc4nc3c3c(=O)n(Cc4ccco4)c(C)nc32)cc1 | / | / | . | . | 33
O=C(Oc1cccc2ccccc12)c1ccncc1 | . | . | . | . | 34
COc1cc([C@H]2[C@@H]3CCCC[C@]3(O)CCN2Cc2ccccc2F)ccc1O | . | . | . | . | .
CC(C)c1nnc(NC(=O)CS(=O)(=O)Cc2ccccc2)s1 | . | . | . | . | 54.6
CC(Oc1ccc(Br)cc1)C(=O)NC1CCN(Cc2ccccc2)CC1 (centres undefined) | . | . | . | . | 64
